Shown is part of a subset that was picked to be rich in hits.
Shh pathway inh: blocks Sonic Hedgehog signaling | Shh-LIGHT2 Gli-luciferase reporter, 30 h | inhibition, % (concentration not given with the values) | 22,000 tested, 2.1% active | AID 2313;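 active = mean inhibition across valid replicates above about 65%, limit read from the data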;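 note: pathway switched on by Shh-conditioned medium diluted 1 in 25 in low serum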
BJeLR viability: lowers viability of BJeLR cells | BJeLR fibroblasts viability, CellTiterGlo ATP luminescence, 48 h; HRASV12, hTERT and SV40 LT/ST transformed | viability loss activity score, % (no concentration beside the values) | 30,000 tested, 0.64% active; in the data active = viability loss activity score above about 50%;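 note: higher score means fewer live cells and less ATP luminescence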
An asterisk follows results filed as active; ? = inconclusive; . = no result given.

SMILES | Shh pathway inh | BJeLR viability
COc1ccc(C[C@H](N)C(=O)N[C@@H]2[C@@H](CO)OC(n3cnc4c(N(C)C)ncnc43)[C@@H]2O)cc1 (some centres not stated) | 93.3* | 2.5
Cc1ccc(S(=O)(=O)N(C)C[C@H]2Oc3c(NC(=O)c4ccc(-c5nccs5)cc4)cccc3C(=O)N([C@@H](C)CO)C[C@H]2C)cc1 | 1.5 | 2.0
C[C@H]1CN([C@@H](C)CO)C(=O)c2cccc(NC(=O)Nc3ccc(F)cc3)c2O[C@H]1CN(C)CC1CC1 | -10.9 | 8.8
COc1ccc(CC(=O)Nc2ccc(N3CCOCC3)cc2)cc1OC | . | 9.7
C[C@@H]1CN([C@H](C)CO)C(=O)c2cccc(NC(=O)Nc3ccc(C(F)(F)F)cc3)c2O[C@H]1CN(C)Cc1ccc2c(c1)OCO2 | 19.8 | 2.8
S=C(/N=C(/Nc1ccccc1)c1ccccc1)Nc1ccccc1 | . | -3.2
Cc1nc2c([nH]1)C(c1ccc(C(C)C)cc1)C(C#N)=C(N)O2 (configuration not stated) | -9.2 | 0.1
O=C(NCCc1ccccc1)C1CC(=O)N(c2ccc(F)c(Cl)c2)C1 (configuration not stated) | . | 18.7
C[C@H](CO)N1C[C@H](C)[C@H](CN(C)S(=O)(=O)c2ccc(F)cc2)Oc2ccc(NC(=O)Nc3cccc4ccccc34)cc2C1=O | . | -7.9
CC1(C)CC[C@]2(C(=O)O[C@@H]3O[C@H](CO)[C@@H](O)[C@H](O)[C@H]3O)CC[C@]3(C)C(=CCC4[C@@]5(C)CC[C@H](OC6O[C@H](CO)[C@@H](O)[C@H](O[C@@H]7O[C@H](CO)[C@@H](O)[C@H](O)[C@H]7O)[C@H]6O)C(C)(C)C5CC[C@]43C)[C@@H]2C1 (some centres not stated) | 25.8 | .
C/C=C(/C)C(=O)O[C@H]1[C@H](OC(=O)/C=C/c2ccccc2)[C@@]23C(CC1(C)C)[C@]1(CCC4[C@@]5(C)CC[C@H](O[C@@H]6O[C@H](C(=O)O)[C@@H](O)[C@H](O[C@@H]7O[C@H](CO)[C@H](O)[C@H](O)[C@H]7O[C@@H]7O[C@@H](C)[C@H](O)[C@@H](O)[C@H]7O[C@@H]7OC[C@](O)(CO)[C@H]7O)[C@H]6O[C@@H]6O[C@H](CO)[C@H](O)[C@H](O)[C@H]6O)C(C)(C)C5CC[C@@]4(C)[C@]1(C)C[C@H]2O)O[C@H]3O (some centres not stated) | 87.8* | 79.9*
C/C=C(/C)C(=O)O[C@H]1[C@H](OC(=O)/C(C)=C\C)[C@]2(CO)[C@H](O)C[C@]3(C)C(=CCC4[C@@]5(C)CC[C@H](OC6OC(C(=O)O)C(O)C(OC7OC(C)C(O)C(OC8OC(CO)C(O)C(O)C8O)C7O)C6O)C(C)(C)C5CC[C@]43C)[C@@H]2CC1(C)C (some centres not stated) | 99.0* | 124.8*
Cc1ccc(S(=O)(=O)Nc2ccc3c(c2)COC3=O)c(C)c1 | . | -6.0
COc1ccc(NC(=O)N(C)C[C@H]2Oc3ccc(NS(=O)(=O)c4ccc(Cl)cc4)cc3CC(=O)N([C@@H](C)CO)C[C@H]2C)cc1 | 66.5* | .
Cc1ccc(OC(=O)c2ccccc2)c(-n2nc3ccccc3n2)c1 | . | 2.8
CC(C)C[C@H]1C(=O)N2CCC[C@H]2[C@]2(O)O[C@](NC(=O)[C@@H]3C=C4c5cccc6[nH]c(Br)c(c56)C[C@H]4N(C)C3)(C(C)C)C(=O)N12 | 82.9* | -9.8
C[C@@H]1CN([C@@H](C)CO)C(=O)c2cccc(NC(=O)Nc3ccc(F)cc3)c2O[C@@H]1CN(C)Cc1ccccc1 | -52.2 | 2.8
C[C@@H]1O[C@@H](O[C@H]2[C@H](O[C@H]3[C@H](O[C@H]4CC[C@@]5(C)C(CC[C@]6(C)C5CC=C5[C@@H]7CC(C)(C)C[C@@H](O)[C@]7(C)CC[C@]56C)[C@@]4(C)CO)O[C@H](C(=O)O)[C@@H](O)[C@@H]3O)OC[C@H](O)[C@@H]2O)[C@H](O)[C@H](O)[C@H]1O (some centres not stated) | 22.9 | 8.9
CC1(C)CC[C@]2(C(=O)O)CC[C@]3(C)C(=CCC4[C@@]5(C)CC[C@H](O[C@@H]6O[C@H](C(=O)O)[C@@H](O[C@@H]7OC[C@@H](O)[C@H](O)[C@H]7O)[C@H](O)[C@H]6O)C(C)(C)C5CC[C@]43C)C2C1 (some centres not stated) | 105.0* | 0.9
C[C@@H]1CN([C@H](C)CO)C(=O)c2cc(NC(=O)c3ccncc3)ccc2O[C@H]1CN(C)Cc1ccc(-c2ccccc2)cc1 | 89.2* | 4.8
COC(=O)c1ccc(NC(=O)CSC(=S)N2CCOCC2)cc1 | 67.9* | 2.2
COc1ccc(S(=O)(=O)Nc2ccc3c(c2)C(=O)N([C@H](C)CO)C[C@H](C)[C@@H](CN(C)Cc2ccc(Cl)c(Cl)c2)OCCCC[C@@H](C)O3)cc1 | 69.3* | .
O=C(Nc1ccc(C2=NCCO2)cc1)c1ccc(C(F)(F)F)cc1 | -64.5 | 7.5
CCCCC1=NC2(CCCC2)C(=O)N1Cc1ccc(-c2ccccc2-c2nn[nH]n2)cc1 | -20.9 | -6.6
C[C@H](CO)N1C[C@H](C)[C@H](CN(C)Cc2ccc(C(=O)Nc3ccccc3N)cc2)Oc2ccc(N(C)C)cc2C1=O | . | 15.2
SMILES | Shh pathway inh | BJeLR viability
C[C@@H]1O[C@@H](O[C@H]2[C@H](O[C@H]3CC[C@@]4(C)C(CC[C@]5(C)C4CC=C4C6CC(C)(C)CC[C@]6(C(=O)O)CC[C@]45C)[C@]3(C)CO)OC[C@H](O)[C@@H]2O)[C@H](O)[C@H](O)[C@H]1O (some centres not stated) | 73.7* | -1.9
CCOc1ccc(S(=O)(=O)Nc2nc3ccccc3nc2Nc2ccccc2)cc1 | ? | 0.1
C=CCN1C(=O)C(Cc2ccc(O)cc2)NC1=S (configuration not stated) | . | 2.6
C[C@@H]1CN([C@H](C)CO)C(=O)c2cc(NC(=O)Cn3cnnn3)ccc2O[C@H]1CN(C)C(=O)Nc1ccc(F)cc1 | . | 0.0
CC(C)CC1C(=O)N2CCC[C@H]2C2(O)O[C@](NC(=O)C3C=C4c5cccc6[nH]c(Br)c(c56)C[C@H]4N(C)C3)(C(C)C)C(=O)N12 (some centres not stated) | 25.7 | -4.6
CC1CCCC[C@H]2C(=O)C=C[C@H](O)[C@@H]2CC(=O)O1 (some centres not stated) | 35.5 | 61.9*

Screens (PubChem)
